Screening results from PubChem BioAssay.
TDP1 cell CPT = qHTS for Inhibitors of human tyrosyl-DNA phosphodiesterase 1 (TDP1): qHTS in cells in presence of CPT; actives 12% (n = 420,000); Potency, µM (titrated, usually from 46.2 µM), actives largely listed as inhibitors; chicken DT40 Tdp1-/-;hTDP1 cells + 20 nM CPT, ATP luminescence, 48 h; further: nearly all actives have a fitted effect of over 55% in size
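Cell growth measured by CellTiter-Glo luminescence after a minimum 48 h, 37 C compound exposure with 20 nM CPT in Tdp1-knockout DT40 cells stably expressing hTDP1, seeded 400/well; qHTS titration format.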
RORgamma inh = qHTS for inhibitors of ROR gamma transcriptional activity. actives 5.4% (n = 310,000). Drosophila S2 Gal4-RORgamma UAS-luciferase reporter, 20 h. Potency, µM (doses to about 53.6 µM), hits mostly inhibitors. Nuclear receptor ROR-gamma (Mus musculus), P51450; further: nearly all actives have a fitted effect of over 60% in size
Target sequence (P51450 whole entry, looked up, the tested form may be a part): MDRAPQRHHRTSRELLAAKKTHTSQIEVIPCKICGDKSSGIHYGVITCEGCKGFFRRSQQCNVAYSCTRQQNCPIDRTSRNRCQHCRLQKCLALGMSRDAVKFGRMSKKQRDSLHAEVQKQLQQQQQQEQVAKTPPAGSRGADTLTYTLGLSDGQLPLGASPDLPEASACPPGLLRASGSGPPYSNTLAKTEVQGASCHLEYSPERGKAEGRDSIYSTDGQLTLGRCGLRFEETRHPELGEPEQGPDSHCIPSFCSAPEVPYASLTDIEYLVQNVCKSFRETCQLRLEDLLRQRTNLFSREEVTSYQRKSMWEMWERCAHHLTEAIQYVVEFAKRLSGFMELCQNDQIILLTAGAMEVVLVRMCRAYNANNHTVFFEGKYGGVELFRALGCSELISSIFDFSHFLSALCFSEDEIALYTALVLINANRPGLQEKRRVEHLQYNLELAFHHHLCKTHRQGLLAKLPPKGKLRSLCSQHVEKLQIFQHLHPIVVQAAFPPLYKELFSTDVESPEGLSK
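ROR gamma transcriptional activity was tracked as Gal4-UAS luciferase output in stably transfected Drosophila Schneider cells, with compound added 1 hr before 700 uM copper sulfate induction and a 20 hr ambient-temperature incubation.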
LDHA inh = qHTS assay for inhibitors of human lactate dehydrogenase | actives 0.15% (n = 480,000) | L-lactate dehydrogenase A chain (Homo sapiens), P00338 | activity change, % (values are at about 110 or 230 µM) | purified LDHA, NADH/diaphorase-resazurin fluorescence; hits give low values; in the data active means activity change below about -30%; inconclusive means mostly about -25% to -30%
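Remaining NADH was detected by diaphorase (0.133 mg/mL) converting 37 µM resazurin to fluorescent resorufin, read at 0 and 20 minutes. The preceding 5-minute room-temperature reaction used 2 nM LDHA, 0.2 mM sodium pyruvate and 0.06 mM NADH at pH 7.4.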
IL-1B inflam inh = qHTS for Inhibitors of Inflammasome Signaling: IL-1-beta AlphaLISA Primary Screen | THP-1 LPS/ATP IL-1B secretion, AlphaLISA, 16 h; hits give low values | activity change, % at 57.5 µM | actives 4.7% (n = 360,000) | AID 743279, 2014; in the data active means activity change below about -50%; inconclusive means mostly about -30% to -49%
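Secreted IL-1B measured by AlphaLISA bead assay after 16 h compound exposure of THP-1 cells; compounds (final up to 57.5 uM) added 1 h before LPS (250 ng/mL) and ATP (1.25 mM) stimulation; lower signal means less secretion.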
DT40 TDP1 no CPT = qHTS for Inhibitors of human tyrosyl-DNA phosphodiesterase 1 (TDP1): qHTS in cells in absence of CPT; DT40 Tdp1-/- hTDP1 cells, no CPT, ATP luminescence, 48 h; Potency, µM (titrated, usually from 46.2 µM), most hits filed as inhibitors; actives 15% (n = 420,000); AID 686978, 2013; further: nearly all actives have a fitted effect of over 55% in size
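Readout: luminescence from CellTiter-Glo after 30 min in the dark at RT. Cells: DT40 Tdp1-/- with stable hTDP1, 400/well. Exposure: compounds alone, ≥48 hr, 37 °C.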
Gal4-VP16 FLuc = VP16 counterscreen qHTS for inhibitors of ROR gamma transcriptional activity; Drosophila S2 Gal4-VP16 UAS-luciferase, luminescence, 20 h; Potency, µM (highest dose often 53.6 µM), most hits filed as inhibitors; actives 3.5% (n = 310,000);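 further: Gal4-VP16 expression switched on by copper sulfate through the metallothionein promoter; nearly all actives have a fitted effect of over 50% in size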
Hits are given with their value; n = inactive; u = inconclusive; x = no result shown. An excerpt weighted towards active compounds, which were near 18% of everything screened. Unless noted, the call rests on the fitted dose curve; in most records, active means well fitted curve in the direction sought with a large enough effect; inconclusive means small, poorly fitted or top-dose-only effect, or another doubt; inactive means no such curve, though single readings can be large; an effect the other way counts as inactive or inconclusive.

SMILES | TDP1 cell CPT | RORgamma inh | LDHA inh | IL-1B inflam inh | DT40 TDP1 no CPT | Gal4-VP16 FLuc
CCCNC(=O)CNC(=O)c1nn(Cc2ccccc2)c(=O)c2ccccc12 | x | x | n | x | x | x
COc1ccccc1Nc1nc(N)nc(CN2CCN(c3cnccn3)CC2)n1 | x | x | n | x | x | x
CC(C)(C)OC(=O)N1CCN(c2ccc(NC(=O)c3ccco3)cc2)CC1 | 18µM | n | n | n | 16µM | n
Cc1nc(Nc2ccccc2F)c2oc3ccccc3c2n1 | n | n | n | n | u | u
COc1cc(NC(=O)c2cn(C3CCCC3)c(=O)c3c2c2ccccc2n3C)cc(OC)c1OC | u | x | n | x | 18.4µM | x
O=[N+]([O-])c1nn(-c2ccc(Cl)cc2)n(O)c1=NCc1ccncc1 | 5.17µM | n | n | u | 10.3µM | u
C1=Nc2ccccc2CN1c1ccccc1 | n | n | n | n | u | n
O=C(Nc1ccccc1C(=O)NC1CCCC1)c1cnc2ccccc2n1 | x | x | n | x | x | x
Cc1ccc(/C=C/C(=O)NCC(C)C)cc1 | x | x | n | x | x | x
COc1ccc(/C=N/Nc2cc(C)nc(-n3nc(C)cc3C)n2)cc1 | 4.61µM | 0.316µM | n | -99.4 | 4.61µM | 0.355µM
c1cncc(CNc2nc(-c3ccoc3)nc3ccccc23)c1 | u | n | x | x | 20.6µM | n
Cc1ccc(NC(=O)COc2ccc(CCO)cc2-n2nc3ccccc3n2)cc1C | u | n | n | n | 12µM | n
Cc1ccc(C(C)C)c(OCC(=O)Nc2cccc(-c3nc4ncccc4o3)c2)c1 | 20.6µM | x | n | x | 20.6µM | x
O=C(Nc1ccccc1)c1cc([N+](=O)[O-])ccc1N1CCCCC1 | u | x | n | n | u | x
O=C(Cn1cnc2c(nnn2Cc2ccccc2F)c1=O)N1CCN(c2ccccc2)CC1 | u | u | n | n | u | n
CCCCSc1nnc(-c2ccccc2)c2ccccc12 | u | n | n | n | u | 13µM
O=C(NCC1CCN(c2ccc(S(=O)(=O)N3CCOCC3)cc2)CC1)Nc1ccccc1F | u | n | n | n | 20.6µM | n
Cc1ccc2oc(/N=C(\N)NC(=O)c3ccccc3)nc2c1 | x | x | n | x | x | x
CCn1c(=O)n(CC)c2cc(N3CCCC3)c(NC(=O)Nc3cc(Cl)c(OC)cc3OC)cc21 | x | x | n | x | x | x
O=C(NNC(=O)C12CC3CC(CC(C3)C1)C2)c1ccccc1O | 8.2µM | x | n | n | 8.2µM | x
COc1ccc(C(=O)Nc2cccc(-c3nc4cccnc4s3)c2C)c(OC)c1 | 21µM | x | n | x | 12µM | x
O=S(=O)(c1ccccc1)c1nc(-c2cccs2)oc1N1CCOCC1 | x | x | n | x | x | x
CCOCCOC(=O)C1=C(C)N(C)C(=O)NC1c1ccccc1Cl (stereo not drawn) | n | n | n | n | n | n
CN(C)C(=O)c1ccc(NC(=O)Cn2nnnc2-c2ccccc2F)cc1 | 15µM | x | n | x | 18µM | x
COc1ccc(N(C)S(=O)(=O)c2cccc(C(=O)NCc3ccc(C)cc3)c2)cc1 | u | x | n | -59 | u | x
SMILES | TDP1 cell CPT | RORgamma inh | LDHA inh | IL-1B inflam inh | DT40 TDP1 no CPT | Gal4-VP16 FLuc
c1ccc(CNc2nc(-c3cccs3)nc3ccccc23)nc1 | u | n | n | -77 | u | n
O=CN1CCN(C(C(=O)O)c2c[nH]c3ccc(NC(=O)c4ccccc4)cc23)CC1 (stereo not drawn) | x | x | n | x | x | x
Cc1ccc2nc3[nH]c(=O)[nH]c(=O)c3c(N)c2c1 | u | x | n | n | 8.2µM | x
COc1ccc(-c2cccc(-c3cc(=O)oc4cc(OC)cc(OC)c34)c2)cc1 | 1.3µM | x | n | n | 0.651µM | x
CC(=O)C1=C(c2ccc(Br)cc2)N(C(C)=O)n2c(nnc2C2CCCCC2)S1 | n | x | n | x | u | x
CCCc1c(C)[nH]c2ccccc2c1=O | u | n | n | n | u | u
Oc1ccc(N2CCN(C(c3cccnc3)c3nnnn3Cc3ccccc3)CC2)cc1 (stereo not drawn) | u | n | n | n | 18.4µM | n
C/C(=N\NC(=O)c1ccccc1C)c1ccc(C)cc1 | x | x | n | x | x | x
CCOC(=O)C1=NN(c2cccc(C)c2)C2(S1)SC(C(C)=O)=C(C)N2c1ccccc1 (stereo not drawn) | n | n | n | n | n | n
CCC(=O)N1CCC(C(=O)O)CC1 | x | x | n | x | x | x
O=C(Nc1cccnc1N1CCCC1)N1CCN(c2cnccn2)CC1 | x | x | n | x | x | x
CC(C)(C)OC(=O)N1CCC(CNC(=O)c2ccccc2)CC1 | n | n | n | n | n | n
CCCc1cc(=O)[nH]c(-n2nc(C)cc2NC(=O)Cc2ccccc2)n1 | x | x | n | x | x | x
CCOC(=O)C1=C(CSc2nc3c(cc2C#N)CN(C)CC3)OC(N)=C(C#N)C1c1ccccc1 (stereo not drawn) | u | n | n | n | 29µM | n
Cc1[nH]c2ccccc2c1C(=O)N1CCN(S(=O)(=O)c2ccc(F)cc2F)CC1 | x | x | n | x | x | x
